Assay results: PubChem BioAssay (NCI)
The panel holds about 83,000 compounds, 20% with a hit somewhere; the sample as a whole holds those more often.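 For each line, cells grew in 96-well plates with the test compound present at a single concentration for 48 hours.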 Values without a mark were called inactive. The source made the active and inactive calls. How the source made its calls: active means growth percent below 10; inactive means the rest.

Legend:
Experiment in all cases: NCI-60 one-dose screen, 48 h (100 = growth as untreated, 0 = no growth, -100 = all killed)
Conditions in all cases: 10 µM unless noted
[1] = system: NCI-H23 lung
[2] = system: HOP-62 NSCLC
[3] = system: NCI-H460 lung
[4] = system: HOP-92 NSCLC
[5] = system: NCI-H522 lung
[6] = system: A549/ATCC NSCLC
[7] = system: 786-0 renal
[8] = system: COLO 205 colon
[9] = system: DU-145 prostate
[10] = system: K-562 leukemia
[11] = system: MALME-3M melanoma
[12] = system: MDA-MB-231 breast
[13] = system: RXF 393 renal
[14] = system: SF-268 CNS
[15] = system: SF-295 CNS
[16] = system: SF-539 CNS
[17] = system: UACC-257 melanoma
[18] = system: M14 melanoma
[19] = system: HCT-15 colon
[20] = system: NCI-H322M lung

SMILES	growth [1]	growth [2]	growth [3]	growth [4]	growth [5]	growth [6]	growth [7]	growth [8]	growth [9]	growth [10]	growth [11]	growth [12]	growth [13]	growth [14]	growth [15]	growth [16]	growth [17]	growth [18]	growth [19]	growth [20]
COC(=O)/C(CCC=C(C)C)=C1\[C@@H](OC(C)=O)C[C@@]2(C)[C@H]1C[C@@H](O)[C@H]1[C@@]3(C)CC[C@H](NCCO)[C@@H](C)[C@@H]3CC[C@@]12C	97.7%	106%	105%	93.6%	99.9%	109%	98.7%	103%	104%	94.8%	93%	106%	109%	104%	101%	101%	107%	94.2%	103%	
COc1ccccc1CNC(=O)C1c2ccccc2C(=O)N(CC(C)C)C1c1cccs1 (stereo not drawn)	76.6%	62.6%	55.6%	76%	41%		75.1%	46.1%	71.2%	16.4%	46.4%	19.6%	-2.16% (active)	65.7%	-33.5% (active)	63.4%	96.2%	61.6%	30.8%	
CC1=C(CC(=O)c2cccc([N+](=O)[O-])c2)C(=O)c2ccccc2C1=O	-24.9% (active)	-67.2% (active)	-20.9% (active)	-22.3% (active)	-47.2% (active)	-15.3% (active)	-53.2% (active)	108%	-57% (active)	-4.57% (active)	-87.5% (active)	-17.7% (active)	-26% (active)	-33.4% (active)	-58.2% (active)	-22.1% (active)	-13.7% (active)	-41.9% (active)	19.5%	
O=C(N/N=C/c1ccccc1O)C(=O)Nc1ccc(F)cc1	57.7%	50.1%	23.1%	65%	15.7%	44.8%	53.8%	9.67% (active)	46.5%	42.3%	70.9%	43.8%	74.3%	48.8%	4.78% (active)	33.7%	27.2%	50%	28.2%	
O=C1NC(=O)C(=Cc2cn(Cc3cn(Cc4ccc(Cl)cc4Cl)nn3)c3ccccc23)C(=O)N1	81.4%		51.7%	92.6%	77.7%		106%	122%	98.9%	75.5%	91.5%	81.9%	85.2%	84.8%	89.6%	93%	95.8%	96.8%	90.4%	92.4%
COc1ccc(C2=NN(/C=C3\SC(=O)NC3=Nc3ccc(F)cc3)C(c3ccc(F)cc3)C2)cc1 (stereo not drawn)		105%	101%	99.7%	91.2%	92%	92.7%	106%	102%	94.3%	94.3%	93.8%	96%	97.9%	90.8%	106%	103%	104%	98.9%	93.7%
CCCCc1c(CCC)c(=N)c2ccccc2n1C	99.2%	78%	67.7%	48.2%	100%	69.8%	73.8%	70.5%	79.9%	8.23% (active)		43.2%	90.9%	81.4%	9.89% (active)	74.1%	30.8%	55.3%	44.5%	
COc1cc(/C=C2\CN(S(=O)(=O)c3ccccc3)C/C(=C\c3cc(CN4CCCC4)c(O)c(OC)c3)C2=O)cc(CN2CCCC2)c1O	-57.8% (active)	-4.65% (active)	-30.7% (active)	-11.3% (active)	-26.3% (active)	19.9%	4.02% (active)	-30.4% (active)	-16.7% (active)	8.41% (active)	-51.6% (active)	-32.7% (active)	-65.4% (active)	12.9%	-34.2% (active)	-46.6% (active)	40.1%	-19.2% (active)	50.3%	
Cn1nc(C(F)(F)F)c(-c2ccc(Cl)c(C(F)(F)F)c2)c1-c1ccc(OCc2ccc(Cl)cc2)cc1O	-6.46% (active)	50.5%	6.25% (active)	-22.4% (active)	-13.7% (active)	12.8%	28.4%	24.5%	19%		12.2%	8.7% (active)		26%	12.8%	34.4%	2.35% (active)	35.4%	8.53% (active)	
Cc1nn(-c2nc3ccccc3[nH]2)c2c1C(c1ccc(OCC(N)=O)cc1)CC(=O)N2 (stereo not drawn)	103%	100%	103%	105%	100%	109%	104%	117%	107%		88.2%	103%		96.4%	69.5%	100%	110%	80%	98%	
COC(=O)c1c2c(c(C)[n+]([O-])c1C)C(=O)C=C(NCc1ccc(F)c(F)c1)C2=O	-76% (active)		-26.3% (active)	-37.9% (active)		-24.4% (active)	-3.8% (active)		-99.6% (active)	1.15% (active)	-100% (active)	-31.2% (active)	-51% (active)	-12.2% (active)	-99% (active)	-95.7% (active)	-83% (active)	-88.2% (active)	-83.3% (active)	-15.7% (active)
CNCCNc1nc2ccccc2c2c(=O)c3cc(F)ccc3sc12	90.9%	46%	-65.8% (active)	19.2%	33.8%	-56.3% (active)	42.5%		12%	-47.1% (active)	68.1%	19.5%	62%	44.3%	95.2%	71.6%	54.4%	1.91% (active)	13.6%	
O=C(NC1CCN(Cc2ccccc2)CC1)c1cc2nc(-c3ccc(Cl)s3)cc(C(F)(F)F)n2n1	90.8%		26.6%	51.9%		81.9%	102%	-48.6% (active)	83.3%	5.49% (active)	-84.1% (active)	57.1%	94.8%	66.7%	-68.6% (active)	2.96% (active)	-65.5% (active)	48.7%	94.7%	
CC(=S)NC(=O)C(=O)/C=C1/NC(=O)C(=O)S1	97.4%	100%	107%	96.5%		111%	103%	124%	111%	110%	107%	103%	110%	100%	101%	102%	108%	106%	102%	
FC(F)(F)c1cccc(Nc2nc(-c3ccccc3)nc3ncccc23)c1	89.9%	84.5%	20.9%	-67.3% (active)	72.8%		68%	-75% (active)	75.1%	-47.1% (active)	-83.1% (active)	44%	-13.6% (active)	13.3%		3.25% (active)	-52.7% (active)	-86.6% (active)	17.6%	
CC(=O)c1ccc(Cc2ccc(C(C)=O)s2)s1	103%		94.3%	102%	95.8%		102%	119%	113%	94.1%	106%	99.8%	104%	101%	114%	94.1%	111%	107%	99%	92.1%
